High-throughput results from PubChem BioAssay.
MCL1-BIM inh: inhibitors of MCL1 binding to BIM-BH3, primary screen, biochemical, fluorescence polarization. Induced myeloid leukemia cell differentiation protein Mcl-1 (Homo sapiens), Q07820. GST-MCL1 / FITC-Bim-BH3 fluorescence polarization. inhibition, % at 10.9 µM. hit rate 0.68% among 320,000. AID 2057, 2009;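 active = inhibition above the mean inhibition of all tested compounds plus 3 SD, set per campaign, cut at about 40% in these data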;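 note: 0% = DMSO wells and 100% = unlabeled Bim-BH3 peptide control; higher means more loss of mP so more displacement of Bim peptide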
Target sequence (Q07820 whole entry, looked up): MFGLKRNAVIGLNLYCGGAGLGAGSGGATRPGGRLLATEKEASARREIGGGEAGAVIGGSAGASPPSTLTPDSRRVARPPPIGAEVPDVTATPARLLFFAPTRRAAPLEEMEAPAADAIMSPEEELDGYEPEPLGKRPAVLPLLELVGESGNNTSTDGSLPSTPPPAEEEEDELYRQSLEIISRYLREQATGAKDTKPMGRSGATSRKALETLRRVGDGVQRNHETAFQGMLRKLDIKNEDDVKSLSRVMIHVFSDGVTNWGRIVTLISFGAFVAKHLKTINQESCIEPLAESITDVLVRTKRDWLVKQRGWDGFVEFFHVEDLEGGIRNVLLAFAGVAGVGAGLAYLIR
Mcl1 Bid PPI: Mcl-1/Bid binding inhibitors, primary screen, biochemical, TR-FRET, 1536-well; inhibition, % at 21.7 µM; hit rate 0.97% among 220,000; AID 1021, 2008; TR-FRET Mcl-1/Bid-Dy647 peptide binding;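 active = compounds that cut the binding signal by more than half at the single screening dose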;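 note: His-tagged Mcl-1 with europium anti-His antibody binding Bid BH3 peptide; 0% = Mcl-1 plus peptide wells and 100% = peptide-only wells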
Mcl-1 Bim block: inhibitors of Bim peptide binding to Mcl-1, primary screen, biochemical, bead-based flow cytometry, multiplex | Induced myeloid leukemia cell differentiation protein Mcl-1 (Homo sapiens), Q07820 | Bim peptide-Mcl-1 binding | inhibition, % at 10 µM | hit rate 0.1% among 190,000; in the data active = inhibition above about 40%;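 note: 0% = no compound tracer wells and 100% = peptide blocker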
Mcl1-Noxa inh: Mcl-1/Noxa binding inhibitors, primary screen, biochemical, TR-FRET, 1536-well | Induced myeloid leukemia cell differentiation protein Mcl-1 (Homo sapiens), Q07820 | TR-FRET Mcl-1/Noxa peptide binding, 2 h | inhibition, % at 21.7 µM | hit rate 1.5% among 220,000;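 active = compounds that cut the protein-peptide binding signal by more than 50% relative to plate controls in a single-dose test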;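 note: His-tagged Mcl-1 with rhodamine Noxa BH3 peptide and terbium anti-His antibody; 0% = Mcl-1 plus Noxa peptide wells and 100% = peptide-only wells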
BCLXL inh confirm: Bcl-xL inhibitors blocking Bim BH3 binding, confirmation, counter-screen for MCL1 inhibitor project, biochemical, fluorescence polarization. shares compounds with MCL1-BIM inh. GST-Bcl-xL / FITC-Bim BH3 peptide FP binding. inhibition, % at 10.9 µM. hit rate 54% among 1,700. AID 2166, 2009;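 active = inhibition above a cutoff equal to the mean inhibition of all tested compounds plus 3 SD, cut at about 30% in these data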;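 note: 0% = DMSO wells and 100% = unlabeled Bim BH3 control peptide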
Target sequence (Q07817 whole entry, looked up): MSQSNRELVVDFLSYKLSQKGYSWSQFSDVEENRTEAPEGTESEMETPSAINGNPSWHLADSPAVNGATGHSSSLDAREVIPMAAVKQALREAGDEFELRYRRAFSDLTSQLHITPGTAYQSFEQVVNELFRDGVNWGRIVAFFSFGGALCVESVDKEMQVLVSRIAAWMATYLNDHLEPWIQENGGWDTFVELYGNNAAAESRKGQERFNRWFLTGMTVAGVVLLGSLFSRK
MCL1 inh confirm: inhibitors of MCL1 binding to BIM-BH3, confirmation, biochemical, fluorescence polarization, triplicate; GST-MCL1 / FITC-Bim-BH3 fluorescence polarization; shares compounds with MCL1-BIM inh; hit rate 61% among 1,700; inhibition, % at 10.9 µM;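 active = inhibition above the average of all tested compounds plus 3 SD, cut at about 40% in these data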;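 note: 0% = DMSO wells and 100% = unlabeled Bim-BH3 control peptide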
Numbers without * were called inactive; i = inactive; . = no result shown; + = active, no number. An excerpt weighted towards active compounds, which were near 2% of everything screened.

SMILES	MCL1-BIM inh	Mcl1 Bid PPI	Mcl-1 Bim block	Mcl1-Noxa inh	BCLXL inh confirm	MCL1 inh confirm
Cc1onc(-c2ccccc2)c1C(=O)N1CCN(c2ccccc2F)CC1	-1.3	.	.	.	.	.
CCOC(=O)N1CCN(S(=O)(=O)c2c(C)nc3scc(C)n3c2=O)CC1	0.9	.	.	.	.	.
C=CCN1C=C2C(=O)C(C)(OC(=O)CCC(=O)OC)C(=O)C(Br)=C2C=C1c1ccc(OC)cc1 (stereo unspecified)	74.1*	-124.3	.	13.1	52.0*	56.1*
COc1ccc(C(C)=O)cc1CSc1ccc(S(=O)(=O)N2CCOCC2)cn1	5.8	.	.	.	.	.
CCOC(=O)C1=C(CSc2nc3c(cc2C#N)CN(C)CC3)OC(N)=C(C#N)C1c1ccc(Cl)cc1 (stereo unspecified)	52.5*	-26.3	0.0	1.0	40.9*	43.8*
N#CC(C(=O)Nc1cccc(Cl)c1)=C1Nc2ccccc2N1	5.5	-20.1	0.0	26.5	.	.
Cc1cc(C)c[n+](-c2nc3ccccc3nc2[N-]S(=O)(=O)c2ccc(Br)s2)c1	47.2*	9.7	-3.0	15.5	63.3*	92.1*
CCCCC/C=C\C/C=C\C/C=C\CCCCC(=O)O	16.3	.	.	.	.	.
COc1ccc(Cl)cc1C(=O)NNC(=O)CSc1nnc2ccccn12	40.4*	-21.6	0.0	3.9	1.4	20.3
COc1ccc(Cl)cc1C(=O)NNC(=O)CSc1nnnn1C	19.8	-57.7	0.0	-7.2	.	.
CN1CC=C2C(C#N)=C(N)C(C#N)(C#N)C(CCc3ccccc3)C2C1 (stereo unspecified)	82.0*	-42.0	0.0	1.1	43.1*	65.4*
SC(COCc1ccccc1)CN1CCN(Cc2ccc3c(c2)OCO3)CC1 (stereo unspecified)	7.1	-55.0	-1.0	-5.0	.	.
Cn1c(SCC(=O)Nc2ccc(F)cc2)nnc1C1CC1	176.3*	.	.	.	-20.4	-35.7
CCCOP(=O)(c1ccc(N(C)C)cc1)C(Nc1ccccc1)c1ccc(C)cc1 (stereo unspecified)	44.2*	-9.6	.	-3.6	-5.5	-8.5
O=C(NCc1nnc(SCC(=O)N2CCCC2)o1)c1c(F)cccc1Cl	8.6	-6.1	-4.0	-3.1	.	.
Cc1c(N)c(C(C)(C)C)cc(C(C)(C)C)c1[N+](=O)[O-]	4.7	-2.4	-2.0	-5.9	.	.
NC(=S)N/N=C/c1ccc(-c2cc(Cl)cc(Cl)c2)o1	5.5	-7.9	-1.0	32.9	.	.
COc1ccc(F)cc1C1=CC(=O)C[C@H](c2ccc3c(c2)OCO3)C1	2.2	.	.	.	.	.
Cc1ccc(C=C2C(Cl)=C(Cl)C(Cl)=C2Cl)cc1	68.7*	-0.8	.	52.8*	23.3	30.2
Cc1ccc(-n2c(-c3ccc(Cl)cc3)c[n+]3c2CCC3)cc1	4.8	-13.9	.	5.0	.	.
COCCCNc1c2c3c(cccc3[nH]c1=O)C(=O)c1ccccc1-2	124.2*	-22.6	9.0	-190.5	126.3*	136.9*
CS/C(Nc1cc(Cl)ccc1Cl)=C(/C#N)C(=O)c1ccco1	54.3*	6.7	.	45.2	12.8	25.4
Cc1ccc(C)c(N2CC(C(=O)Nc3cc(C)on3)CC2=O)c1 (stereo unspecified)	-8.3	.	.	.	.	.
Cc1ccccc1OCCC(=O)OCC(=O)NNC(=O)c1cccs1	-7.7	.	.	.	.	.
CCCCCCN1CC(C(=O)OCC)C(=O)C1=O (stereo unspecified)	-6.8	-8.7	-2.0	-4.0	.	.
SMILES	MCL1-BIM inh	Mcl1 Bid PPI	Mcl-1 Bim block	Mcl1-Noxa inh	BCLXL inh confirm	MCL1 inh confirm
CN(/N=C/c1ccc(-c2ccc([N+](=O)[O-])cc2)o1)c1ccccc1	-58.2	.	.	.	.	.
Cn1cc(CCC(=O)NCc2ccc(Cl)cc2)c2ccccc21	52.6*	.	.	.	-1.2	-6.1
O=C(OCC(=O)N1CCN(C(=O)c2ccco2)CC1)c1cc(-c2ccco2)nc2ccccc12	82.4*	-0.7	1.0	99.0*	28.6	72.7*
c1ccc2[nH]c(-c3ccncc3)nc2c1	10.4	-47.3	1.0	4.6	.	.
O=C(COc1cccc2ccccc12)N/N=C/c1ccccc1OCc1ccc(C(=O)O)cc1	49.5*	-26.7	-1.0	33.3	6.4	39.5
COc1cccc(N/C=C/C(=O)c2ccc(C)cc2)c1	-3.8	.	.	.	.	.
Cc1c(Cl)cccc1NCC(=O)NN=C1CCCC1	4.2	-6.6	0.0	14.9	.	.
COc1ccc2c(c1)oc(=O)c1ccccc12	-0.1	-11.1	4.0	26.9	.	.
O=[N+]([O-])c1cccc(Oc2cnccn2)c1	40.8*	.	.	.	4.7	1.6
COc1ccc(-c2nc3ccccc3nc2-c2ccc(OC)cc2)cc1	5.2	.	.	.	.	.
CC(C)=NOC(=O)c1c(C)noc1-c1snnc1C	6.0	-3.9	.	-3.4	.	.
Cc1cc2nccc(-c3ccc(OCCCF)cc3)n2n1	-0.6	.	.	.	.	.
Cc1nn(C)c(C)c1CN(C(=O)C1CCC(=O)N(C2CCCCCC2)C1)C(C)C (stereo unspecified)	0.6	.	.	.	.	.
CCCCOc1ccc(C2OC34CCCCC3C(C#N)(C#N)C2(C#N)C(=N)O4)cc1 (stereo unspecified)	166.0*	-35.1	0.0	12.3	51.7*	68.3*
CC(=O)Nc1ccc(NC(=O)C(C)Sc2n[nH]c(=O)n2Cc2ccccc2)cc1 (stereo unspecified)	-5.4	.	.	.	.	.
CCCOc1cccc(C2C(C(=O)c3ccco3)=C(O)C(=O)N2c2nnc(C)s2)c1 (stereo unspecified)	53.7*	.	.	.	55.8*	72.3*
CCCCNC(=O)Nc1nnc(-c2ccc(OCC)cc2)o1	4.9	-4.5	0.0	5.7	.	.
Cc1ccc(/C=C2/NC(=O)N(Cc3ccccc3)C2=O)o1	48.7*	-27.1	2.0	45.3	-48.5	-83.0
Cc1ccccc1NC(=O)C1Cc2ccccc2C(=O)O1 (stereo unspecified)	-2.7	-8.9	1.0	-8.5	.	.
O=C1NC(=S)S/C1=C/c1ccc(N2CCOCC2)o1	64.6*	-54.4	12.0	i	39.0*	31.9
COc1ccc(CCNC(=O)c2cc3c(=O)n4ccccc4nc3n(Cc3ccco3)c2=N)cc1OC	11.6	.	.	.	.	.
CN1CC=C2C(C#N)=C(N)C(C#N)(C#N)C(c3ccsc3)C2C1 (stereo unspecified)	117.4*	-19.9	-1.0	12.3	22.8	26.7
